From PubChem BioAssay (Tox21) come the findings set out here.

The nature of assay [1]: Caspase-3/7 induction in CHO-K1 cells by small molecules, qHTS assay (AID 1346980). Also: nearly all actives have a fitted effect of over 15% in size. The following applies: CHO-K1 caspase-3/7 induction, Caspase-Glo luminescence, 17 h; series mostly up to 92.4 µM. In a few lines:
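Wild-type cells were seeded at 1,500 per well and settled 5 hr at 37 C, 5% CO2, then exposed to DMSO-dissolved compounds for 17 hr. Caspase-Glo 3/7 reagent was added, and luminescence was read after 30min at room temperature.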

The target of assay [2] is Cytochrome P450 2C19 (Homo sapiens) (UniProt P33261). Kind of assay: Cytochrome P450 Family 2 Subfamily C Member 19 (CYP2C19) small molecule antagonists: luciferase reporter qHTS assay (AID 1671197). Also: nearly all actives have a fitted effect of over 65% in size. Also: potency is read from the fitted curve at half-maximal effect. The following applies: P450-Glo CYP2C19 enzyme, luciferin luminescence, 1 h; series mostly up to 52.9 µM. In a few lines:
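Compounds were tested on CYP2C19 activity via proluciferin conversion to luciferin. The 37C, 1 h reaction followed NADPH addition; detection reagent stopped it.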
A general note: In a reporter assay the amount or activity of a reporter protein is the signal.

Assay [3] can be described thus: Caspase-3/7 induction in HepG2 cells by small molecules, qHTS cell viability counter screen (AID 1346981). Also: nearly all actives have a fitted effect of over 30% in size. Also: potency is read from the fitted curve at half-maximal effect. Conditions: CellTiter-Fluor fluorescence, 17 h; series mostly up to 92.4 µM. Put shortly:
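Wild-type HepG2 cells (2,000/well) were allowed to settle for 5 hr at 37 C, 5% CO2, then dosed with compounds in DMSO by pin transfer. After 16 hr at 37 C, CellTiter-Fluor was added and fluorescence read 1 hr later.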
For orientation: qHTS replaces the single test concentration by a dilution series.

Assay [4] has as its target Nuclear receptor subfamily 1 group I member 2 (Homo sapiens) (UniProt O75469). Nature of the assay: Human pregnane X receptor (PXR) small molecule agonists, qHTS assay (AID 1346982). Also: nearly all actives have a fitted effect of over 35% in size. Also: potency is read from the fitted curve at half-maximal effect. Conditions: PXR-Luc HepG2, CYP3A4 luciferase reporter, 24 h; series mostly up to 92.4 µM. Put shortly:
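PXR-Luc HepG2 cells (CYP3A4 promoter-driven luciferase) were seeded in medium with 5% charcoal-stripped FBS, left 5 hr at 37 C, then exposed to compounds in DMSO for 24 hr. Luminescence was read after ONE-Glo addition.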

Assay [5] has as its target Cytochrome P450 2D6 (Homo sapiens) (UniProt P10635). Kind of assay: Cytochrome P450 Family 2 Subfamily D Member 6 (CYP2D6) small molecule antagonists: luciferase reporter qHTS assay (AID 1671196). Also: nearly all actives have a fitted effect of over 50% in size. Also: potency is read from the fitted curve at half-maximal effect. The following applies: P450-Glo CYP2D6 enzyme assay, luciferin luminescence, 1 h; series mostly up to 115 µM. Put shortly: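 CYP2D6 enzyme–substrate mix was held with compound for 10 min at room temperature, then NADPH regeneration solution was added and the reaction ran 1 h at room temperature. Luciferin product was detected by luminescence after 20 min with detection reagent.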

The target of assay [6] is Cytochrome P450 2C9 (Homo sapiens) (UniProt P11712). Kind of assay: Cytochrome P450 Family 2 Subfamily C Member 9 (CYP2C9) small molecule antagonists: luciferase reporter qHTS assay (AID 1671198). Also: nearly all actives have a fitted effect of over 50% in size. Also: potency is read from the fitted curve at half-maximal effect. Conditions: P450-Glo CYP2C9 enzyme assay, luciferin luminescence; series mostly up to 53 µM. In a few lines: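 CYP2C9 activity was measured with a P450-Glo proluciferin substrate. Enzyme–substrate mix was held with compound for 10 min at room temperature, then NADPH regeneration solution was added for 1 h at 37C. Luciferin product was read as luminescence.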

Assay [7] addresses Nuclear receptor subfamily 1 group I member 2 (Rattus norvegicus) (UniProt Q9R1A7). Kind of assay: Rat pregnane X receptor (rPXR) activation by small molecules, qHTS assay (AID 1346983). Also: nearly all actives have a fitted effect of over 20% in size. The following applies: rPXR luciferase reporter cells, One-Glo luminescence, 24 h; max activation: hits give high values. In a few lines: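 Cell-based rPXR luciferase reporter assay, 2,000 cells per well, rested 5hr at 37 C before compound addition in DMSO, then 24 hr at 37 C. One-Glo reagent was added and luminescence read after 30 min at room temperature.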

Assay [8] has as its target Nuclear receptor subfamily 1 group I member 2 (Homo sapiens) (UniProt O75469). Kind of assay: CYP3A4 induction through human pregnane X receptor (PXR) by small molecules, qHTS assay (AID 1346984). Also: nearly all actives have a fitted effect of over 40% in size. Conditions: DPX-2 HepG2 PXR, CYP3A4-luciferin luminescence, 24 h; series mostly up to 46.1 µM. In a few lines:
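DPX-2 cells (HepG2 co-transfected with PXR and CYP3A4 promoter-luciferase) treated with compounds 24 h at 37C; luciferin-IPA CYP3A4 substrate 3uM final added for 3 h, then One-Glo; luminescence read. qHTS format.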

Assay [9] has the same target. Nature of the assay: Human pregnane X receptor (PXR) activation by small molecules, qHTS assay (AID 1346985). Also: nearly all actives have a fitted effect of over 40% in size. The following applies: DPX-2 HepG2 CYP3A4-luciferase, 24 h; series mostly up to 38.3 µM. Put shortly: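 DPX-2 cells (HepG2 co-transfected with a PXR response element and a CYP3A4-promoter luciferase construct) were seeded at 2,000 per well, rested 5 hr at 37C, then exposed to DMSO-dissolved compounds for 24 hr. Activation was read as luciferase luminescence.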

Values without a mark were called inactive. Inconclusive results are not listed. The source made the active and inactive calls. Calls follow the shape of the dose curve; as a rule, active = well fitted curve in the direction sought with a large enough effect in the repeat runs; inconclusive = weak or mixed curves; inactive = no such curve, though single readings can be large; an effect the other way counts as inactive or inconclusive.
% is scaled to controls: 0 for no effect and ±100 for the full control effect.

Cytochrome P450 2C19 (Homo sapiens), sequence (P33261 whole entry, looked up): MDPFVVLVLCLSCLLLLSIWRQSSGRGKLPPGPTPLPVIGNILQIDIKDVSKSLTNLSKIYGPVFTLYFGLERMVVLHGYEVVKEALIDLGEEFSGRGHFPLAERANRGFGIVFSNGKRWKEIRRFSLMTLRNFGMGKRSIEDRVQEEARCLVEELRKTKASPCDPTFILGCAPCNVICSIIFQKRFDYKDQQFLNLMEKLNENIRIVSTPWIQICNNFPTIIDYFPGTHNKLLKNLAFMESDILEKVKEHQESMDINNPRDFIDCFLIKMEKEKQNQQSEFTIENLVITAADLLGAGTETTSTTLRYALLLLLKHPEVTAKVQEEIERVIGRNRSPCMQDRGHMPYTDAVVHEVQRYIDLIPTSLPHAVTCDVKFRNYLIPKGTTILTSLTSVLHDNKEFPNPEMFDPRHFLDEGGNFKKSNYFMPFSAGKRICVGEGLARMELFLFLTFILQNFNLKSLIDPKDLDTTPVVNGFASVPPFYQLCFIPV
Nuclear receptor subfamily 1 group I member 2 (Homo sapiens), sequence (O75469 whole entry, looked up): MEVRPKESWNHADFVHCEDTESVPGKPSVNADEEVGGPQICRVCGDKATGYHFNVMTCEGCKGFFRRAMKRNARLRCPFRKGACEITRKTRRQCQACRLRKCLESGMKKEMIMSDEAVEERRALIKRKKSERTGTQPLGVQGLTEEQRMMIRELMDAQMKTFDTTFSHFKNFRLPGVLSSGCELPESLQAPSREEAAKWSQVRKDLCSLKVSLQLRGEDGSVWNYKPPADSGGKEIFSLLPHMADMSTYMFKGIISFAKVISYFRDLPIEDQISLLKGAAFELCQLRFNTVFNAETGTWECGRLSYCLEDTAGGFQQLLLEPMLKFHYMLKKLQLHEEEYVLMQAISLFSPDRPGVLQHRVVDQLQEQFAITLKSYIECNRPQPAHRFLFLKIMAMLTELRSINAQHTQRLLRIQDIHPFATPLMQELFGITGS
Cytochrome P450 2C9 (Homo sapiens), sequence (P11712 whole entry, looked up): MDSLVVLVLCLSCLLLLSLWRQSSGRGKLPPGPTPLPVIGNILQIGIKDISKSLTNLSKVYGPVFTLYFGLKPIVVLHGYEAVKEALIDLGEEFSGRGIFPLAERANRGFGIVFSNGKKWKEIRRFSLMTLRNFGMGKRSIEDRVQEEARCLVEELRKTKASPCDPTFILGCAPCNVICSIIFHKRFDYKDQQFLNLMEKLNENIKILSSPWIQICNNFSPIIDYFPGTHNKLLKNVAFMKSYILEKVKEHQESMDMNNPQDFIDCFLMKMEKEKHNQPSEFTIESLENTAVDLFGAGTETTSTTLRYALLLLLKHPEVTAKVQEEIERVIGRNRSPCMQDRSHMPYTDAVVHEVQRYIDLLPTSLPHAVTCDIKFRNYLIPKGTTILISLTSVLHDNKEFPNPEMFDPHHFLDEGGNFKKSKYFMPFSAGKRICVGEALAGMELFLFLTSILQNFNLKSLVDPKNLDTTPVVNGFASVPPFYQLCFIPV
Cytochrome P450 2D6 (Homo sapiens), sequence (P10635 whole entry, looked up): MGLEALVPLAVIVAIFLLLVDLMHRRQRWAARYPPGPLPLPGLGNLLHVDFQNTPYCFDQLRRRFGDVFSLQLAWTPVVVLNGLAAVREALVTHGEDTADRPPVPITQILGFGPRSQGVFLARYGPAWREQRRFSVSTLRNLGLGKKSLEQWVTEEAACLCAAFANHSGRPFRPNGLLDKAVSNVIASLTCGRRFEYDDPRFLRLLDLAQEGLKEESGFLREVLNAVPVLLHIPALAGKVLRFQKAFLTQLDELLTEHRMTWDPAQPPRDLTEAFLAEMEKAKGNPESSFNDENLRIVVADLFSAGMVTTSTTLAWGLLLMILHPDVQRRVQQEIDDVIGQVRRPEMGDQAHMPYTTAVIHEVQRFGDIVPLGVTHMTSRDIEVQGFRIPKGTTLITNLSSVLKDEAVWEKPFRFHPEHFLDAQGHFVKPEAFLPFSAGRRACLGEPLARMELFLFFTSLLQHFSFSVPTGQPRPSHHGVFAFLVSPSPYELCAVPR
Nuclear receptor subfamily 1 group I member 2 (Rattus norvegicus), sequence (Q9R1A7 whole entry, looked up): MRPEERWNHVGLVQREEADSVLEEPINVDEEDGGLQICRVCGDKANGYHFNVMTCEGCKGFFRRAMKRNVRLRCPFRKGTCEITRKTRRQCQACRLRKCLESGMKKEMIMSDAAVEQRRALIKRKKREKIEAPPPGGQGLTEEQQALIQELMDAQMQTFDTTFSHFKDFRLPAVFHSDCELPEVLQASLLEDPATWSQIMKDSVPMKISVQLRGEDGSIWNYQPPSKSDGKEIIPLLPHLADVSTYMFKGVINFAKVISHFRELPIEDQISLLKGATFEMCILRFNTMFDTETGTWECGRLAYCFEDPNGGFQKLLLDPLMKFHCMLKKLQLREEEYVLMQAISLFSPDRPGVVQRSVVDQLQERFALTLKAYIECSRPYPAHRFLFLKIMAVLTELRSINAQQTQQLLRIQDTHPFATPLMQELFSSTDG

On to `CC(=O)S[C@@H]1CC2=CC(=O)CC[C@]2(C)[C@H]2CC[C@@]3(C)[C@@H](CC[C@@]34CCC(=O)O4)[C@H]12`, for which the Potency entry in assay [1] was “inactive”. Also, in [2], the Potency was 6.33 µM (active).
As to `CCC(N)(CO)CO`, the Potency result in assay [3], in assay [4], in assay [5], in assay [2] and in assay [6] was “inactive” each time.
Regarding `CCCCCCCCCCn1cc[n+](CCCCCCCCCC)c1C`, the Potency in assay [3] was 68.7 µM (active); in assay [4], 7.7 µM (active); in assay [5] it was 1.26 µM (active); in assay [2], 35.6 µM (active); in [6], 40 µM (active).
On to `CCC(CN)=C(c1ccccc1)c1ccccc1`, for which the Potency result in [3] is “inactive”. The Potency is 4.36 µM (active) in assay [5], 4.36 µM (active) in [2] and 15.5 µM (active) in [6].
With `CCCCCCCC[P+](CCCCCCCC)(CCCCCCCC)CCCCCCCC`, the Potency was 13.6 µM (active) in assay [3]; 2.42 µM (active) in [4]; 0.141 µM (active) in assay [5]; 7.06 µM (active) in assay [2]; 22.3 µM (active) in assay [6].
As to `CCCCCCCCOc1ccccc1C(=O)Nc1ccc(C(=O)OCC[N+](C)(CC)CC)cc1`, the Potency entry in assay [4], in [8] and in [9] was “inactive” throughout. Also, the max activation in assay [7] is 0.409%. Besides, the Potency is 38.9 µM (active) in assay [5], 3.89 µM (active) in assay [2] and 4.36 µM (active) in assay [6].
As for `CCCC(=O)OC[C@@H](OC(=O)CCC)[C@@H](OC(=O)CCC)[C@H](Cn1c2nc(=O)[nH]c(=O)c-2nc2cc(C)c(C)cc21)OC(=O)CCC`, the Potency result in assay [8] and in assay [9] was “inactive” each time. Moreover, the results for the Potency in assay [5], in [2] and in assay [6] were 8.71 µM (active), 8.71 µM (active) and 13.8 µM (active), respectively.
In the case of `OCCN1CCN(CC/C=C2/c3ccccc3Sc3ccc(C(F)(F)F)cc32)CC1`, the Potency in [3] is 33.5 µM (active); in assay [5], 6.92 µM (active); in assay [2] it was 34.7 µM (active). Further, the Potency entry in assay [4] and in assay [6] was “inactive” each time.
Consider `CC(C)c1ccc2c(c1)CC[C@H]1[C@](C)(CN)CCC[C@]21C`, for which the figures for the Potency in [4], in [5] and in [2] were 19.3 µM (active), 1.26 µM (active) and 7.1 µM (active), respectively.
As for `CCN(CC)CCCC(C)Nc1c2ccc(Cl)cc2nc2ccc(OC)cc12` (centres undefined), in assay [4], the Potency is 5.96 µM (active). The Potency result in assay [8], in assay [9], in assay [2] and in assay [6] was “inactive” in each case.
Regarding `O=C(O)c1ccc(Cl)c(Cl)c1`, the Potency entry in assay [3], in assay [4], in assay [5] and in assay [6] was “inactive” throughout.
For `CCCCCOc1ccccc1/C(=C\SC)n1ccnc1`, the Potency entry in assay [3] was “inactive”. The Potency in assay [4] is 2.98 µM (active); in [5], 4.36 µM (active); in assay [2] it was 1.1 µM (active); in assay [6], 5.49 µM (active).
On to `N=C1C=CC(=C(c2ccc(N)cc2)c2ccc(N)cc2)C=C1`, for which the Potency was 13.7 µM (active) in [3], 6.33 µM (active) in assay [5], 39.9 µM (active) in [2] and 39.9 µM (active) in assay [6]. For the same molecule, the Potency result in assay [4] is “inactive”.
For the molecule `CCOC(=O)O[C@H](C)OC(=O)c1ccc2c(c1)cc(C(=O)NC1CCN(C(C)C)CC1)n2Cc1cc(-c2ccc(Cl)s2)on1`, the Potency is 50.9 µM (active) in [3], 37.3 µM (active) in assay [5] and 33.2 µM (active) in [6]. Also, the Potency entry in assay [4] is “inactive”.
As for `OCCN(CCO)c1nc(N2CCCCC2)c2nc(N(CCO)CCO)nc(N3CCCCC3)c2n1`, the Potency in [5] is 9.77 µM (active).
As for `CCCCC(CC)COC(=O)c1ccccc1C(=O)O` (centres undefined), the Potency entry in [1] is “inactive”. Besides, the Potency was 35 µM (active) in assay [4], 40.6 µM (active) in assay [2] and 5.91 µM (active) in [6].
